Laboratory results as given in PubChem BioAssay AID1159580 (chemical genetic matrix, 2015).
About 2,000 (36%) of roughly 5,500 compounds were called active. Not shown: some 18% with an inconclusive outcome. No stated cut-off is given here; in the data, active means normalized growth mostly below about 0.91 (no sharp cut-off); inconclusive means no clear call, values can overlap the other calls; inactive means mostly above about 0.92. This is one part of the list.

Assay: chemical genetic growth profiling, strain panel (AID 1159580);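 further: tested at 20 µM; growth read once vehicle control cultures reached saturation at 30 °C; 1 = growth at the plate median or of vehicle wells; lower values mean less growth of the strain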
Conditions: growth OD

Measured: normalized growth

COc1cc(C(=O)O)cc(OC)c1OC
inactive: S. cerevisiae deletion strains, locus YAL013W, strain DEP1, hits give low values 1.02 | S. cerevisiae deletion strains, locus YBR021W, strain FUR4, hits give low values 1.01 | S. cerevisiae deletion strains, locus YBR229C, strain ROT2, hits give low values 1.01 | S. cerevisiae deletion strains, locus YCL029C, strain bik1, hits give low values 1.04 | S. cerevisiae deletion strains, locus YDL035C, strain GPR1, hits give low values 1.04 | S. cerevisiae deletion strains, locus YDL074C, strain BRE1, hits give low values 1.05 | S. cerevisiae deletion strains, locus YDL101C, strain DUN1, hits give low values 1.02 | S. cerevisiae deletion strains, locus YDL134C, strain PPH21, hits give low values 1.01 | S. cerevisiae deletion strains, locus YDL185W, strain tfp1, hits give low values 1.03 | S. cerevisiae deletion strains, locus YDL192W, strain arf1, hits give low values 1.02 | S. cerevisiae deletion strains, locus YDR101C, strain arx1, hits give low values 1.02 | S. cerevisiae deletion strains, locus YDR162C, strain NBP2, hits give low values 1.02 | S. cerevisiae deletion strains, locus YDR318W, strain mcm21, hits give low values 1.02 | S. cerevisiae deletion strains, locus YDR388W, hits give low values 1.03 | S. cerevisiae deletion strains, locus YDR502C, strain sam2, hits give low values 1.02 | S. cerevisiae deletion strains, locus YEL061C, strain CIN8, hits give low values 1.01 | S. cerevisiae deletion strains, locus YER110C, hits give low values 1.03 | S. cerevisiae deletion strains, locus YER155C, strain BEM2, hits give low values 1.01 | S. cerevisiae deletion strains, locus YER167W, strain BCK2, hits give low values 1.03 | S. cerevisiae deletion strains, locus YGL078C, strain dbp3, hits give low values 1.03 | S. cerevisiae deletion strains, locus YGL086W, strain mad1, hits give low values 1.03 | S. cerevisiae deletion strains, locus YGL248W, strain PDE1, hits give low values 1.02 | S. cerevisiae deletion strains, locus YGR078C, strain PAC10, hits give low values 1.03 | S. cerevisiae deletion strains, locus YGR135W, strain pre9, hits give low values 1.02 | S. cerevisiae deletion strains, locus YGR252W, strain gcn5, hits give low values 1.09 | S. cerevisiae deletion strains, locus YHR030C, strain SLT2, hits give low values 1.02 | S. cerevisiae deletion strains, locus YHR079C, strain IRE1 (second series), hits give low values 1.02 | S. cerevisiae deletion strains, locus YHR094C, strain hxt1, hits give low values 1.02 | S. cerevisiae deletion strains, locus YHR129C, strain ARP1, hits give low values 1.02 | S. cerevisiae deletion strains, locus YHR200W, strain rpn10, hits give low values 1.02 | S. cerevisiae deletion strains, locus YIL066C, strain RNR3, hits give low values 1.04 | S. cerevisiae deletion strains, locus YIL073C, strain SPO22, hits give low values 1.09 | S. cerevisiae deletion strains, locus YIL125W, strain kgd1, hits give low values 1.03 | S. cerevisiae deletion strains, locus YIR030C, strain dcg1, hits give low values 1.02 | S. cerevisiae deletion strains, locus YJL095W, strain BCK1, hits give low values 1.02 | S. cerevisiae deletion strains, locus YJL134W, strain LCB3, hits give low values 1.02 | S. cerevisiae deletion strains, locus YJL168C, strain set2, hits give low values 1.03 | S. cerevisiae deletion strains, locus YJL187C, strain SWE1 (second series), hits give low values 1.03 | S. cerevisiae deletion strains, locus YJR043C, strain POL32, hits give low values 1.03 | S. cerevisiae deletion strains, locus YJR075W, strain HOC1, hits give low values 1.04 | S. cerevisiae deletion strains, locus YKL009W, strain mrt4, hits give low values 1.08 | S. cerevisiae deletion strains, locus YKL068W, hits give low values 1.04 | S. cerevisiae deletion strains, locus YKL085W, strain MDH1 (second series), hits give low values 1.07 | S. cerevisiae deletion strains, locus YKL085W, strain MDH1, hits give low values 1.07 | S. cerevisiae deletion strains, locus YKR001C, strain vps1, hits give low values 1.02 | S. cerevisiae deletion strains, locus YLR039C, strain RIC1, hits give low values 1.07 | S. cerevisiae deletion strains, locus YLR058C, strain SHM2, hits give low values 1.02 | S. cerevisiae deletion strains, locus YLR102C, strain apc9, hits give low values 1.02 | S. cerevisiae deletion strains, locus YLR262C, strain YPT6, hits give low values 1.09 | S. cerevisiae deletion strains, locus YLR268W, strain sec22, hits give low values 1.02 | S. cerevisiae deletion strains, locus YLR330W, strain CHS5, hits give low values 1.02 | S. cerevisiae deletion strains, locus YLR342W, strain FKS1 (second series), hits give low values 1.04 | S. cerevisiae deletion strains, locus YLR371W, strain rom2, hits give low values 1.04 | S. cerevisiae deletion strains, locus YLR418C, strain cdc73, hits give low values 1.04 | S. cerevisiae deletion strains, locus YML016C, strain PPZ1, hits give low values 1.02 | S. cerevisiae deletion strains, locus YML032C, strain rad52, hits give low values 1.03 | S. cerevisiae deletion strains, locus YML124C, strain tub3, hits give low values 1.02 | S. cerevisiae deletion strains, locus YMR078C, strain ctf18, hits give low values 1.06 | S. cerevisiae deletion strains, locus YMR223W, strain ubp8, hits give low values 1.02 | S. cerevisiae deletion strains, locus YMR263W, strain SAP30, hits give low values 1.02 | S. cerevisiae deletion strains, locus YMR307W, strain GAS1, hits give low values 1.03 | S. cerevisiae deletion strains, locus YNL067W, strain RPL9B, hits give low values 1.03 | S. cerevisiae deletion strains, locus YNL128W, strain TEP1, hits give low values 1.03 | S. cerevisiae deletion strains, locus YNL153C, strain GIM3, hits give low values 1.01 | S. cerevisiae deletion strains, locus YNL233W, strain BNI4, hits give low values 1.03 | S. cerevisiae deletion strains, locus YNL250W, strain rad50, hits give low values 1.03 | S. cerevisiae deletion strains, locus YNL271C, strain bni1, hits give low values 1.02 | S. cerevisiae deletion strains, locus YNL298W, strain CLA4, hits give low values 1.01 | S. cerevisiae deletion strains, locus YNL307C, strain MCK1, hits give low values 1.05 | S. cerevisiae deletion strains, locus YNL322C, strain KRE1, hits give low values 1.02 | S. cerevisiae deletion strains, locus YNR052C, strain pop2, hits give low values 1.03 | S. cerevisiae deletion strains, locus YOL006C, strain TOP1, hits give low values 1.2 | S. cerevisiae deletion strains, locus YOL012C, strain htz1 1.18 | S. cerevisiae deletion strains, locus YOL147C, strain pex11, hits give low values 1.02 | S. cerevisiae deletion strains, locus YOR061W, strain CKA2, hits give low values 1.02 | S. cerevisiae deletion strains, locus YOR069W, strain VPS5, hits give low values 1.01 | S. cerevisiae deletion strains, locus YOR136W, strain idh2, hits give low values 1.02 | S. cerevisiae deletion strains, locus YOR144C, strain elg1, hits give low values 1 | S. cerevisiae deletion strains, locus YOR184W, strain ser1, hits give low values 1.02 | S. cerevisiae deletion strains, locus YOR316C, strain cot1, hits give low values 1.02 | S. cerevisiae deletion strains, locus YPL055C, strain LGE1, hits give low values 1.05 | S. cerevisiae deletion strains, locus YPL241C, strain CIN2, hits give low values 1.02 | S. cerevisiae deletion strains, locus YPR119W, strain clb2, hits give low values 1.02 | S. cerevisiae deletion strains, locus YPR141C, strain kar3, hits give low values 1.02 | S. cerevisiae deletion strains, locus YPR163C, strain tif3, hits give low values 1.02 | S. cerevisiae deletion strains, locus YPR167C, strain met16, hits give low values 1.03 | S. cerevisiae deletion strains, strain wtn01, hits give low values 1.03 | S. cerevisiae strains, strain wild type, hits give low values 1.02
